What follows are sequences tested against pT7_6His-AlfaTag-HOXD13 (human, UniProt P35453 263-343) (assay: PADIT-seq). Settings: dsDNA, one strand shown.
Sequence of pT7_6His-AlfaTag-HOXD13 (P35453 263-343): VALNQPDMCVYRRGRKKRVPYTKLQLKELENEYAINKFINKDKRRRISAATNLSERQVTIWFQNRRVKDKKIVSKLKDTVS
Sequence “CTCGAGGATATCAAGATCTGGCCTCGGCATTTTATCAGGAACCTCTAGCTAGCCGACTCACTATAGGGATAATCGCCCTGAGCAAAGACC” has a binding signal of 2.32 ± 0.0735 log2FC. For “CTCGAGGATATCAAGATCTGGCCTCGGCATTTTAACGGGAACCTCTAGCTAGCCGACTCACTATAGGGATAATCGCCCTGAGCAAAGACC”, the binding signal was 1.87 ± 0.0803 log2FC. With “CTCGAGGATATCAAGATCTGGCCTCGGCGCGTTTGCGGGAACCTCTAGCTAGCCGACTCACTATAGGGATAATCGCCCTGAGCAAAGACC” the binding signal was -0.387 ± 0.156 log2FC. With “CTCGAGGATATCAAGATCTGGCCTCGGCAGCATAAAAGGAACCTCTAGCTAGCCGACTCACTATAGGGATAATCGCCCTGAGCAAAGACC” the binding signal was 0.863 ± 0.103 log2FC. For “CTCGAGGATATCAAGATCTGGCCTCGGCATTTTATGTGGAACCTCTAGCTAGCCGACTCACTATAGGGATAATCGCCCTGAGCAAAGACC”, the binding signal was 2.99 ± 0.0772 log2FC. Work on “CTCGAGGATATCAAGATCTGGCCTCGGCAAAGTAAAAGGAACCTCTAGCTAGCCGACTCACTATAGGGATAATCGCCCTGAGCAAAGACC” yielded a binding signal of 0.197 ± 0.0829 log2FC. For “CTCGAGGATATCAAGATCTGGCCTCGGCTGAATAAAAGGAACCTCTAGCTAGCCGACTCACTATAGGGATAATCGCCCTGAGCAAAGACC”, the binding signal was 0.859 ± 0.0895 log2FC. “CTCGAGGATATCAAGATCTGGCCTCGGCCCAATAAAAGGAACCTCTAGCTAGCCGACTCACTATAGGGATAATCGCCCTGAGCAAAGACC” showed a binding signal of 2.95 ± 0.095 log2FC. “CTCGAGGATATCAAGATCTGGCCTCGGCTCGATAAAAGGAACCTCTAGCTAGCCGACTCACTATAGGGATAATCGCCCTGAGCAAAGACC” showed a binding signal of 1.03 ± 0.106 log2FC. “CTCGAGGATATCAAGATCTGGCCTCGGCGCGTAAGCGGGAACCTCTAGCTAGCCGACTCACTATAGGGATAATCGCCCTGAGCAAAGACC” was tested, and the binding signal was -0.575 ± 0.113 log2FC. In the case of “CTCGAGGATATCAAGATCTGGCCTCGGCATAGTAAAAGGAACCTCTAGCTAGCCGACTCACTATAGGGATAATCGCCCTGAGCAAAGACC”, the binding signal is reported as 1.98 ± 0.0822 log2FC. In the case of “CTCGAGGATATCAAGATCTGGCCTCGGCTTTTTAATCGGAACCTCTAGCTAGCCGACTCACTATAGGGATAATCGCCCTGAGCAAAGACC”, the binding signal is reported as 1.1 ± 0.0911 log2FC. “CTCGAGGATATCAAGATCTGGCCTCGGCCATATAAAAGGAACCTCTAGCTAGCCGACTCACTATAGGGATAATCGCCCTGAGCAAAGACC” was tested, and the binding signal was 2.76 ± 0.0974 log2FC.

Reference: publication doi:10.1101/2024.03.05.583629
